Measured values as given in PubChem BioAssay AID488841 (Sanford-Burnham Center for Chemical Genomics, 2010).
In all, about 1,400 compounds went through this assay and about 380 (27%) were called active.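 Rule for the calls: active = mean inhibition above 50% across duplicate retests at 10 µM; inactive = the rest.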 The list shows a part of the results.

Assay: inhibition of NALP1/ASC/caspase-1 reporter signal in yeast, confirmation, NALP1 inhibitor project, S. cerevisiae, luminescence, single concentration (AID 488841);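 note: plate controls were DMSO in galactose medium for no effect and cells in plain SD medium for full effect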
Settings: S. cerevisiae NALP1/ASC/Caspase-1 reporter, beta-gal luminescence; at 10 µM; stronger effect = higher value

Row | Structure (SMILES) | inhibition
1 | C=CCSc1nsc(NC(=O)Nc2ccc(F)cc2)n1 | 97.7% (active)
2 | CCOc1nc(N2CCOCC2)nc(N2CCOCC2)n1 | 29.6% (inactive)
3 | Cc1ccccc1OCC(=O)Nc1sc2c(c1C#N)CCC2 | 16.7% (inactive)
4 | Cn1nc(NC(=O)C(C)(C)C)c2c(F)cccc21 | 8.45% (inactive)
5 | O=C(OC1CCOC1=O)c1cc(-c2ccc(Br)cc2)nc2ccccc12 (stereo not given) | 21% (inactive)
6 | COc1cccc(OCc2ccc(C(=O)NCC3CCCO3)cc2)c1 (stereo not given) | 36.2% (inactive)
7 | CCCCOc1ccc(CSC2=NCCN2)cc1[N+](=O)[O-] | 43.9% (inactive)
8 | CCCSc1nnc(C(C)C)n1N | 21.8% (inactive)
9 | CN(C)Cc1ccccc1Sc1ccccc1Br | 28.9% (inactive)
10 | Cc1cs/c(=N\N=C\c2ccccc2)n1Cc1ccco1 | 32.1% (inactive)
11 | COc1ccccc1NC(=O)Nc1ccc2c(c1)nnn2C | 18.6% (inactive)
12 | C(=C\c1nc(N2CCCCCC2)c2ccccc2n1)/c1ccccc1 | 70.2% (active)
13 | C=C1SC(Nc2c(C)cccc2C)=NC12CCCCC2 | 29.4% (inactive)
14 | CC(C)c1ccc(CN2CCN(C(=O)CCl)CC2)cc1 | 39.5% (inactive)
15 | CC(C)(CN1CCN(Cc2ccccc2)CC1)NS(=O)(=O)c1ccc(Cl)cc1 | 42.2% (inactive)
16 | Cc1cccc2sc(N(CCCN(C)C)C(=O)c3sc4ccccc4c3Cl)nc12 | 35.9% (inactive)
17 | O=C(O)C1CCN(C(=O)c2csc(-c3ccc4c(c3)CCO4)n2)CC1 | 22.9% (inactive)
18 | CCOC(=O)/C(=C/c1ccc(OC(=O)c2ccccc2)cc1)C(C)=O | 55.4% (active)
19 | COc1ccc(C2SCC(=O)N2CCCN(C)C)cc1 (stereo not given) | 35% (inactive)
20 | CSc1nnc(-c2cc3c(s2)-c2ccccc2CC3)o1 | 56.6% (active)
21 | O=c1[nH][nH]c(-c2ccccc2O)c1C(C[N+](=O)[O-])c1ccc(Cl)cc1Cl (stereo not given) | 37.8% (inactive)
22 | CC(C)(C)c1nnc(N/N=C/c2cc(Br)ccc2O)n(N)c1=O | 53.5% (active)
23 | C(#Cc1ccc(C#CCN2CCCC2)cc1)CN1CCCC1 | 17.6% (inactive)
24 | O=S(=O)(/N=C/c1c(O)ccc2ccccc12)c1cccs1 | 29.8% (inactive)
25 | O=C(O)[C@@H](c1ccccc1)N1Cc2ccccc2C1=O | 26.9% (inactive)
26 | COc1ccc(CCNC(=O)C2CCN(S(=O)(=O)c3ccc(Cl)cc3)CC2)cc1OC | 5.6% (inactive)
27 | Nc1ccccc1-c1nc2ccccc2[nH]1 | 71.9% (active)

Row | Structure (SMILES) | inhibition
28 | CC(/C=N/NC(=O)c1c(Br)cnn1C)=C\c1ccccc1 | 54.4% (active)
29 | Cc1csc(NC(=O)CCc2ccc(S(=O)(=O)N3CCOCC3)cc2)n1 | 30.4% (inactive)
30 | Cc1oc(C(=O)O)cc1COc1ccc2c3c(c(=O)oc2c1)CCC3 | 14.6% (inactive)
31 | COc1cccc(CNc2ccc3c(c2)CCC3)c1 | 34.2% (inactive)
32 | CCOC(=O)COc1ccccc1/C=C\[N+](=O)[O-] | 101% (active)
33 | CC(C)NCCCCOc1cccc(Br)c1 | 43.9% (inactive)
34 | CS/C(=N\S(=O)(=O)c1cccs1)Nc1ccc(Br)cc1F | 52% (active)
35 | C=C(C)C(=O)Nc1nnc(-c2cccs2)s1 | 55.5% (active)
36 | O=C(COC(=O)C1(c2ccccc2F)CCCC1)N1CCOCC1 | 17.6% (inactive)
37 | CCc1ccc(C(=O)NCc2ccc(Cl)cc2Cl)cc1 | 57.4% (active)
38 | O=c1c(O)c(-c2cccs2)oc2ccccc12 | 78% (active)
39 | Cn1nc(-c2ccc(Cl)cc2)nc2c(=O)n(C)c(=O)nc1-2 | 97.7% (active)
40 | O=C(Nc1ccc(Cl)cc1)C1=Cc2ccccc2OC1 | 48.8% (inactive)
41 | C/C(=N/N=C1\SCC(=O)N1c1ccccc1)c1ccc(C)cc1 | 28.1% (inactive)
42 | Cc1cccc(N2C(=O)CC(Sc3ccccc3C(=O)O)C2=O)c1 (stereo not given) | 42.5% (inactive)
43 | COc1ccc(C)cc1NC(=O)c1ccc(CN2CCN(c3ccccc3)CC2)cc1 | 47.2% (inactive)
44 | CCOc1ccc(C(=O)Nc2ccc(-c3nc4ccccc4[nH]3)cc2)cc1[N+](=O)[O-] | 26.6% (inactive)
45 | Cc1ccnc(NS(=O)(=O)c2ccc(NC(=O)CSc3nc(-c4ccccc4)cc(=O)[nH]3)cc2)n1 | 12.6% (inactive)
46 | Cc1ccc(/C=N/NC(=O)c2ccc3nc[nH]c3c2)o1 | 31.1% (inactive)
47 | O=C1C2C(C(=O)N1/N=C/c1cc(Br)cc([N+](=O)[O-])c1O)C1C=CC2C12CC2 (stereo not given) | 59.4% (active)
48 | CCOC(=O)c1c(-c2cccs2)csc1NC(=O)C(C)(C)C | 26.2% (inactive)
49 | O=C(CON=C1c2ccccc2-c2ccccc21)NC12CC3CC(CC(C3)C1)C2 | 30.6% (inactive)
50 | O=C(O)c1ccc(S(=O)(=O)/N=C2\C=C(Nc3ccccc3F)C(=O)c3ccccc32)cc1 | 98.8% (active)
51 | COc1cc(-c2nc(C(F)(F)F)c(OC)o2)cc(OC)c1OC | 28.9% (inactive)
52 | Oc1c(Cl)cc(Cl)c2c1NCCC2 | 41.9% (inactive)
53 | CCCNCC1COc2ccccc2O1 (stereo not given) | 31.2% (inactive)
54 | Clc1ccc(SCCCCN2CCOCC2)cc1 | 33% (inactive)

Row | Structure (SMILES) | inhibition
55 | CCOc1ccc(NC2=C(OC)C(=O)c3ccccc3C2=O)cc1 | 39.5% (inactive)
56 | CCn1c(C(=O)N2CCc3ccccc3C2)cc2oc3ccccc3c21 | 32.4% (inactive)
57 | C=CCNC(=O)/C(C#N)=C/c1c(C)nn(-c2ccccc2)c1Cl | 60.3% (active)
58 | O=[N+]([O-])/C(C(=C(Cl)Cl)N1CCN(Cc2ccccc2)CC1)=C1\NCCN1Cc1ccc(Cl)nc1 | 35.4% (inactive)
59 | COc1cc(S(=O)(=O)NCc2cccnc2)ccc1F | 27.6% (inactive)
60 | Cc1c(-c2ccccc2)[n+](=O)c2c(n1[O-])CCC2 | 22.1% (inactive)
61 | COc1ccc(CCNC(=O)c2sc3cc(C)ccc3c2Cl)cc1 | 35.8% (inactive)
62 | CCN(CC)S(=O)(=O)c1ccc(NS(=O)(=O)c2cccs2)cc1 | 16.4% (inactive)
63 | Brc1ccc2c(c1)OCCOCCOc1cc(Br)ccc1OCCOCCOCCO2 | 59.6% (active)
64 | CCN1/C(=C\c2ccc3ccccc3[n+]2CC)Sc2cc(C)ccc21 | 98.2% (active)
65 | CC(=O)c1ccc(NC(=O)/C=C/c2ccc(C)cc2)cc1 | 48.6% (inactive)
66 | CN1/C(=C\C(=O)c2cccs2)C(C)(C)c2ccccc21 | 35.5% (inactive)
67 | CC(C)OC(=O)COc1ccc(-c2ccccc2)cc1 | 25.2% (inactive)
68 | Cc1ccc2sc(N(CCCN(C)C)C(=O)CCS(=O)(=O)c3ccccc3)nc2c1C | 88.8% (active)
69 | COc1ccc(CNCCC(c2ccc(F)cc2)c2ccc(OC)cc2)cc1 (stereo not given) | 65.8% (active)
70 | CCCCCCOc1ccc(N2C(=O)CC(N3CCC(C(=O)OCC)CC3)C2=O)cc1 (stereo not given) | 21.6% (inactive)
71 | O=C(CN1CCOCC1)Nc1ccccc1Sc1ccc(Cl)cc1 | 32.2% (inactive)
72 | CNC(=O)c1nnsc1S(=O)(=O)c1ccc(Cl)cc1 | 86.2% (active)
73 | Cc1ccc(C(=O)NCCCNc2ccc(C(F)(F)F)cc2[N+](=O)[O-])cc1 | 31.8% (inactive)
74 | Nc1[nH]ncc1N=Nc1ccc(Cl)cc1 | 56.7% (active)
75 | OC(COCc1ccc2c(c1)OCO2)CN1CCN(Cc2ccccc2)CC1 (stereo not given) | 32% (inactive)
76 | COc1ccc(OCCCC(=O)Oc2ccc(OC)cc2)cc1 | 42.6% (inactive)
77 | CC(C)C(C)NC(=O)COc1ccc(S(=O)(=O)N2CCOCC2)cc1[N+](=O)[O-] (stereo not given) | 10.1% (inactive)
78 | CCN(CC)S(=O)(=O)c1cccc(C(=O)N[C@H](C(=O)O)C(C)C)c1 | 33.2% (inactive)
79 | Cc1ccc(C(=O)Oc2ccc3c(c2)ncn3C)cc1 | 47.5% (inactive)
80 | Cc1ccc(C(C[N+](=O)[O-])c2c(C)[nH]n(-c3ccccc3)c2=O)cc1 (stereo not given) | 78.1% (active)
81 | CC(=O)n1cc(-c2ccncc2)c2ccccc21 | 46.6% (inactive)

Row | Structure (SMILES) | inhibition
82 | Nc1ccc(C(=O)c2cccs2)cc1 | 44% (inactive)
83 | COc1cc(OC)c(-c2nnc(-c3ccc(OC)c(OC)c3OC)o2)cc1OC | 31.9% (inactive)
84 | CCc1cccc(OCCN2CCCC2)c1 | 29.9% (inactive)
85 | O=C(CCl)NC(=O)NC12CC3CC(CC(C3)C1)C2 | 32.7% (inactive)
86 | COc1ccccc1C(=O)Nc1nc2nc(-c3ccccc3)cc(=O)n2[nH]1 | 22.9% (inactive)
87 | CCOC(=O)C(=O)C1=C(N2CCOCC2)/C(=C\c2ccc(F)cc2)CC1 | 33.4% (inactive)
88 | Cc1ccc2nc(N(CCCN(C)C)C(=O)CCc3ccccc3)sc2c1 | 46.8% (inactive)
89 | CC1CCCN(CCCOc2ccc(Cl)cc2Br)C1 (stereo not given) | 56.8% (active)
90 | Oc1ccccc1C1N=C(c2ccccc2)NC(c2ccccc2)=N1 | 16.1% (inactive)
91 | CCCCCOc1ccc(Cn2ccnc2)cc1[N+](=O)[O-] | 43% (inactive)
92 | CCn1nc(C)cc1Nc1ccccc1 | 22.3% (inactive)
93 | Cc1ccc(NC(=O)N2CCc3ccccc3C2)cc1 | 64.8% (active)
94 | OC(CSc1c(Cl)cccc1Cl)CN1CCN(c2ccccc2F)CC1 (stereo not given) | 40.9% (inactive)
95 | COc1ccc(/C=C2/CCc3ccccc3C2=O)cc1OC | 59.9% (active)
96 | O=C(CNC(c1ccccc1)c1ccccc1)Nc1c(F)cccc1F | 26.1% (inactive)
97 | CCCC(=O)c1ccc(-c2ccccc2)cc1 | 52.4% (active)
98 | CN(C)CCN(Cc1ccccc1)c1nccc(N(C)C)c1C#N | 25.1% (inactive)
99 | Cc1cc(Cl)c(OCCCn2ccnc2)c(Br)c1 | 38.1% (inactive)
100 | O=C(NC(CO)Cc1ccc([N+](=O)[O-])cc1)C(Cl)Cl (stereo not given) | 29.8% (inactive)
101 | C=CCOc1ccc2ccccc2c1/C=N/O | 52.7% (active)
102 | CCCc1cc(C(=O)Nc2ccc(F)cc2F)no1 | 36.5% (inactive)
103 | O=C(Nc1cccc(F)c1)c1ccc(CSc2ccccc2)o1 | 37.8% (inactive)
104 | Fc1ccc(NC(=S)N2CCSC2c2cccs2)cc1 (stereo not given) | 17.1% (inactive)
105 | Cc1cccc(N/C=C/C(=C(C#N)C#N)N(C)C)c1 | 30.9% (inactive)
